PG9 Ab binder: binds the HIV-1 gp120 antibody PG9; TR-FRET gp120-PG9 antibody binding; inhibition, % at 6.7 µM; 360,000 tested, 0.43% active; AID 624416; in the data active means inhibition above about 8.5%
MBD2 inh: MBD2-methylated oligo binding inhibition; inhibition, % at 4.4 µM; 370,000 tested, 0.31% active; AID 686964; Q9UBB5; TR-FRET, MBD2 binding to methylated oligonucleotide; in the data active means inhibition above about 13%
DNMT1 inh: DNMT1 (human) enzyme inhibition | AID 588458 | P26358 | DNMT1 molecular beacon, Hinp1I cleavage, fluorescence | 360,000 tested, 0.83% active | inhibition (reported as % activation of signal), % at 10 µM; in the data active means inhibition above about 50%
Target sequence (P26358 504-1616 limits assumed): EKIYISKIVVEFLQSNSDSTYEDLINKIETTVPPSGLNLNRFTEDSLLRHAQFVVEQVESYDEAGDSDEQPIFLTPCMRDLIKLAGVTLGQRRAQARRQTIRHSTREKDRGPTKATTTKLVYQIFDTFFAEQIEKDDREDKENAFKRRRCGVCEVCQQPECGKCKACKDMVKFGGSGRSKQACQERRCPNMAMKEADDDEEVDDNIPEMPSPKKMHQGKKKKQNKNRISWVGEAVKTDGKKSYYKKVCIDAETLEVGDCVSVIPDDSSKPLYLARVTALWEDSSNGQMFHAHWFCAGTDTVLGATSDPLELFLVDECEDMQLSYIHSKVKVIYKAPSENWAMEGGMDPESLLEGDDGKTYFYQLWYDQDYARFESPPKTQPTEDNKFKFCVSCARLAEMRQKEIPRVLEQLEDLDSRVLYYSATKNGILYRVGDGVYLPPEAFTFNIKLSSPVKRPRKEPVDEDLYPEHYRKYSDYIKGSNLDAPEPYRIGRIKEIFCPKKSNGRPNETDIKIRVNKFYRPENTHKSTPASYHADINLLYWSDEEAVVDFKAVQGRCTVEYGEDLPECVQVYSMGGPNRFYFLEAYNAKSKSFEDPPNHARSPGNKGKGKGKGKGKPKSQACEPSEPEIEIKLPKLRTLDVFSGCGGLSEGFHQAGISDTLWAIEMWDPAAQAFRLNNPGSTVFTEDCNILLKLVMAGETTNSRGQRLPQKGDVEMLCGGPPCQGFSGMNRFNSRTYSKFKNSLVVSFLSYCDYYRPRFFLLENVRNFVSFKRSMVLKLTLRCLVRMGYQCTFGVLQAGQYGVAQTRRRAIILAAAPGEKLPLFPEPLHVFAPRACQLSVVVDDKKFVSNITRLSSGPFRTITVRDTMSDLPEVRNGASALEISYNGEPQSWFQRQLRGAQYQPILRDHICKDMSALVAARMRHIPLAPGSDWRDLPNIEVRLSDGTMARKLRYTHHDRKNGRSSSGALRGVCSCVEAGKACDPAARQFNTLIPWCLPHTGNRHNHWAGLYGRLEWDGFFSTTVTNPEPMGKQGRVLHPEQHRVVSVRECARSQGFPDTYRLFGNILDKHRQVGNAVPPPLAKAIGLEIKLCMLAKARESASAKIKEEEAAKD
LEDGF integ inh: blocks HIV-1 LEDGF/p75-dependent DNA integration | TR-FRET IN-LEDGF/p75 DNA integration, Eu/Cy5 | inhibition, % at 3.7 µM | 370,000 tested, 0.64% active;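 active means inhibition above the screen-wide mean plus 3 SD, cut at about 13% in these data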;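 further: signal is the Cy5 over europium emission ratio at 671 and 618 nm; 0% = plate median of compound wells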
rCAG binder: binds r(CAG) RNA repeats; AID 651821; inhibition, % at 3 µM; r(CAG) RNA repeat, TO-PRO-1 dye displacement fluorescence; 370,000 tested, 1.3% active;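 active means inhibition above the plate cutoff, the mean of all test compounds on that plate plus 3 SD, cut at about 35% in these data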;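 further: 0% = DMSO alone and 100% = 100 µM mitoxantrone as full dye displacement; higher means more dye released from RNA so lower well fluorescence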
UHRF1 MBD2 ctr: human UHRF1 methylated DNA binding inhibitors; Q96T88; UHRF1 binding to methylated oligo, TR-FRET; inhibition, % at 4.4 µM; 370,000 tested, 0.75% active; in the data active means inhibition above about 21%;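 further: UHRF1 SRA domain binding a hemimethylated CpG hairpin DNA probe; 0% = median of test compound wells and 100% = reference inhibitor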
PG9 binder conf: PG9 antibody binding, confirmed; shares compounds with PG9 Ab binder; TR-FRET PG9 antibody binding, biochemical; inhibition, % at 6.7 µM; 1,500 tested, 90% active; AID 651571; in the data active means inhibition above about 9%
PGV04 counter: PGV04 control antibody binding, counter-screen | shares compounds with PG9 Ab binder | TR-FRET PGV04 antibody-gp120 binding, biochemical | inhibition, % at 6.7 µM | 1,500 tested, 95% active; in the data active means inhibition above about 9.5%
PG9 binder DR: small molecules binding HIV-1 gp120 antibody PG9; shares compounds with PG9 Ab binder; TR-FRET PG9 antibody-gp120 binding inhibition; 95 tested, under 10 active; IC50, µM; in the data active means IC50 below about 10 µM
PGV04 DR counter: counter-screen for PG9 binders: binding to control antibody PGV04; shares compounds with PG9 Ab binder; TR-FRET binding to control antibody PGV04; IC50, µM; 95 tested, 20% active
PG126 binding DR: counter-screen for PG9 binders: binding to control antibody PG126 | shares compounds with PG9 Ab binder | TR-FRET binding to antibody PG126, counterscreen | IC50, µM | 95 tested, 20% active
Numbers without * were called inactive; i = inactive; / = no result given. Most compounds without a hit are left out; they make up all but 3.5% or so of the library. Unless noted, no stated cut-off is given here; in the data, active means IC50 below about 9 µM; inactive means the rest.

SMILES | PG9 Ab binder | MBD2 inh | DNMT1 inh | LEDGF integ inh | rCAG binder | UHRF1 MBD2 ctr | PG9 binder conf | PGV04 counter | others
CCC1(CC)Cc2ccccc2-c2[nH]c(=S)[nH]c(=O)c21 | 17.4* | -4.8 | -2.1 | -4.0 | 6.8 | -0.3 | 4.3 | 8.5
O=C(NCc1cccnc1)c1ccccc1NS(=O)(=O)c1ccccc1 | 10.8* | 3.3 | -1.7 | -2.2 | 4.4 | 0.8 | 9.5* | 19.3*
CCc1cc2c(nc1CC)CCCN2S(=O)(=O)c1ccccc1 | -0.5 | 5.0 | / | 1.7 | -0.8 | 0.7 | / | /
CCc1nc2ccc(C(=O)N3CCN(C(=O)c4ccco4)CC3)cn2c1N(CCC(C)C)CCN(C)C | -1.5 | 9.8 | -1.6 | -4.5 | -3.2 | 2.5 | / | /
Cc1ccc(C)c2sc(NC(=O)C3CC3)nc12 | -1.3 | -3.2 | -3.2 | 3.0 | 2.2 | -0.5 | / | /
O=C(COC(=O)c1ccccc1O)NNC(=O)c1ccc(Br)cc1 | 9.5* | 3.8 | 4.9 | -5.0 | -0.8 | 2.8 | 13.9* | 25.2*
COC(=O)CCCC1=CC2=C(c3ccccc3)C(=O)C(C)(OC(=O)C3CCCC3)C(=O)C2=CN1C(CO)CO (stereo unspecified) | -0.5 | 0.1 | -7.2 | 0.1 | 4.8 | 3.4 | / | /
Cc1c(N2C(=O)C(=O)/C(=C(/O)c3ccc(Br)cc3)C2c2cccnc2)c(=O)n(-c2ccccc2)n1C (stereo unspecified) | 22.4* | -0.2 | -7.1 | 4.5 | 0.3 | 0.6 | 30.7* | 38.4*
Cn1c(/C=C/c2ccc(Cl)cc2)nc2ccccc2c1=O | 32.2* | 1.4 | 7.9 | -1.3 | -3.7 | 0.6 | 4.2 | 7.0
COc1ccc(C(=O)c2ccc3oc(-c4ccc(OC)cc4)c(C#CCCO)c3c2)cc1 | -1.0 | -5.0 | 31.2 | -0.3 | 3.7 | -2.4 | / | /
COCCN1C[C@@H](CO)O[C@@H](n2cnc3c(N4CCN(CCO)CC4)ncnc32)C1 | -0.9 | -0.3 | -7.0 | -1.5 | 0.3 | -1.9 | / | /
Cc1sc2nc(SCC(=O)NCc3ccco3)n(CCc3ccccc3)c(=O)c2c1C | 28.2* | 5.8 | 27.5 | -2.3 | 2.1 | -1.5 | 30.1* | 34.0*
COc1ccc(-c2cc(-c3ccc(Br)cc3)nc3ncnn23)cc1OC | 13.0* | 3.9 | -1.8 | -4.2 | 6.6 | -0.5 | 12.1* | 20.1*
CC(=O)c1c(C)[nH]c(C(=O)Nc2ccc(C)c(S(=O)(=O)Nc3ccc(C)cc3C)c2)c1C | 10.6* | -0.5 | -7.3 | -6.8 | 13.2 | 0.0 | 13.2* | 15.6*
COCC(=O)N1C[C@H](C)[C@H](OC)CN(C)C(=O)c2cc(NC(=O)Nc3cccc(F)c3)ccc2OC[C@@H]1C | 1.3 | -0.7 | / | -0.6 | 5.0 | 0.9 | / | /
C/C(=N\NC(=O)C1COc2ccccc2O1)c1ccc(Cl)s1 (stereo unspecified) | 24.2* | -1.2 | -1.2 | 3.7 | -1.7 | 0.1 | 6.3 | 8.2
O=C1CCCN1CC(O)CS(=O)(=O)Cc1ccccc1 (stereo unspecified) | 1.2 | -0.7 | 1.5 | -4.7 | -1.9 | 1.2 | / | /
N#CCC[C@@H]1CC[C@]2(CCCN(C(=O)c3ccco3)C2)O1 | / | 4.5 | / | 2.1 | 1.3 | 0.1 | / | /
CCOC(=O)CNC(=S)N(CCCN1CCN(C)CC1)Cc1cccs1 | 13.4* | 3.5 | -0.3 | -5.4 | -5.5 | 2.5 | 5.0 | 9.8*
COc1ccc2nc(Cl)c(C=O)c(N3CCOCC3)c2c1 | 0.3 | -2.2 | 5.8 | 5.5 | 3.3 | 2.1 | / | /
NC(=O)c1ccc(NC(=O)COC(=O)c2n[nH]c3ccccc23)cc1 | -2.1 | -4.2 | -1.8 | -1.1 | 3.4 | 2.1 | / | /
CC(C)C[C@H]1COc2cc(NCCO)ccc2S(=O)(=O)N1 | -0.4 | 0.5 | / | 2.3 | 2.7 | 0.7 | / | /
CS(=O)(=O)c1ccc2nc(NC(=O)c3ccc(Cl)cc3)sc2c1 | 58.0* | -0.2 | 1.4 | -2.7 | 3.1 | 1.4 | 51.4* | 64.5*
Cc1cc(NC(=O)CSc2nc(-c3ccccc3)c(C#N)c(=O)[nH]2)no1 | 17.8* | -0.4 | -0.1 | -1.6 | 16.0 | 0.1 | 28.2* | 34.8*
O=C1c2ccccc2C2Cc3nnccc3CN12 (stereo unspecified) | 0.2 | -4.8 | / | 7.5 | 5.2 | -1.6 | / | /
SMILES | PG9 Ab binder | MBD2 inh | DNMT1 inh | LEDGF integ inh | rCAG binder | UHRF1 MBD2 ctr | PG9 binder conf | PGV04 counter | others
c1ccc(-n2nnc3ccccc32)cc1 | -0.7 | 2.1 | 0.4 | 1.7 | 2.7 | -1.4 | / | /
Cc1cc(NC2C3CC4CC(C3)CC2C4)n2nnnc2n1 (stereo unspecified) | 24.0* | 1.9 | 5.1 | -2.2 | -2.8 | -1.9 | 28.7* | 38.6*
S=c1nc(Cc2ccc(Cl)cc2)[nH]c2ccccc12 | 15.6* | -1.1 | 6.8 | -1.4 | 3.3 | -2.0 | 8.2 | 11.2*
O=C(O)c1ccccc1CSc1nnc2c(n1)[nH]c1ccccc12 | 11.0* | -1.5 | -0.3 | 3.9 | 0.3 | 0.0 | 20.6* | 24.1*
COc1ccc(C2NC(=O)c3sc4nc(C)c(C(C)=O)c(-c5ccc(Cl)cc5)c4c3N2)cc1 (stereo unspecified) | 9.3* | -4.0 | 10.8 | 0.0 | 1.8 | -3.7 | 22.4* | 40.0*
Cc1ccc(/C(O)=C2/C(=O)C(=O)N(CCN3CCOCC3)C2c2cccnc2)cc1 (stereo unspecified) | 0.0 | 0.0 | 2.4 | -4.7 | -1.4 | -2.4 | / | /
COc1ccc2c(-c3ccccc3)cc(SCC(=O)NC3CCS(=O)(=O)C3)nc2c1 (stereo unspecified) | 22.2* | 10.6 | -1.8 | -5.1 | 0.7 | 3.5 | 16.0* | 19.3*
COc1c(C=O)c2c(c(OC)c1OC)-c1ccc(OC)c(=O)cc1C(NC(C)=O)CC2 (stereo unspecified) | -0.5 | -6.4 | 1.4 | 5.0 | 0.8 | 0.8 | / | /
O=S(=O)(Nc1nc2ccccc2nc1Cl)c1ccccc1 | 5.8 | 0.2 | 1.3 | -1.5 | 7.0 | 0.5 | / | /
COc1ccccc1OCCCOc1ccc(/C=C2\SC(=O)NC2=O)cc1OC | -1.4 | 2.0 | -4.6 | -2.7 | 31.6 | 1.4 | / | /
C=CC[C@H](CC(=O)N(CCO)Cc1ccccc1)C(=O)N[C@@H](C)COC(=O)[C@H](CC=C)CC(=O)OC(C)(C)C | 0.7 | -1.5 | 2.4 | -1.5 | -9.0 | -2.2 | / | /
CCc1ccccc1NC(=O)CC1S/C(=N\c2nccs2)N(CC)C1=O (stereo unspecified) | 15.0* | 2.9 | 4.9 | -0.5 | -3.8 | -1.8 | 9.0* | 12.3*
Cc1cc(C)cc(NC(=O)CCc2nc3sc4c(c3c(=O)[nH]2)CCCC4)c1 | 10.9* | 1.5 | 38.5 | -3.8 | 10.6 | -5.9 | 16.8* | 23.2*

Source: PubChem BioAssay (several laboratories)
